Results from PubChem BioAssay AID1490 (National Center for Advancing Translational Sciences (NCATS), 2009).
Hit rate of the full screen: of about 310,000 compounds, about 11,000 (3.5%) were called active. Not shown: some 4% with an inconclusive outcome. The list comes from a sample in which actives are over-represented; it also holds similar structures and randomly drawn compounds. A number with no mark means an inactive call. The call rests on the fitted dose curve; in most records, active means well fitted inhibition curve with a large enough effect; inconclusive means small, poorly fitted or top-dose-only effect, or another doubt; inactive means no such curve, though single readings can be large or run the other way.

target: 4'-phosphopantetheinyl transferase ffp (Bacillus subtilis) (UniProt Q9F4F7); assay: qHTS Assay for Inhibitors of Bacillus subtilis Sfp phosphopantetheinyl transferase (PPTase); details: Biochemical Sfp PPTase activity;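 further: the enzyme is Sfp with the accession as filed and its product quenches rhodamine fluorescence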;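 on largest response in the series, negative = inhibition: 0% = enzyme reaction without inhibitor and -100% = no enzyme wells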
Summary of the method: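 Fluorescence-quenching assay with 15 nM Sfp, 5 uM rhodamine-CoA and 12.5 uM BHQ-2-labelled ybbR peptide in pH 7.6 Hepes/MgCl2 buffer. Enzyme was pre-incubated with compound for 15 min at room temperature. Rate was taken from the 30-min fluorescence change (525/598 nm).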
Potency means the concentration at half of the fitted maximal effect.

| Structure (SMILES) | largest response in the series, negative = inhibition | Potency |
| --- | --- | --- |
| O=C(NCCCO)c1cc2c([nH]c3ccccc32)c(-c2ccc(F)cc2)n1 | -19.4% | – |
| CC(=O)c1sc(NC(=O)C2=NN(c3ccccc3)C(=O)CC2)nc1C | – | 79.4 µM (active) |
| C[C@H](NC(=O)c1nc[nH]c1C(=O)NCC(=O)OC(C)(C)C)c1ccccc1 | 10.2% | – |
| COc1ccc(Nc2nc(-c3cccnc3)nc3ccccc23)cn1 | 5.49% | – |
| C=CCn1c(SCC(=O)Nc2nc3ccccc3s2)nnc1-c1ccccc1O | -3.27% | – |
| O=C(c1ccc[nH]c1=S)N1CCN(S(=O)(=O)c2ccc(Br)cc2Cl)CC1 | – | 79.4 µM (active) |
| COc1ccccc1C1CCN(C(=S)Nc2ccc(Br)cc2)CC1 | 16.1% | – |
| Nc1nc(Nc2ccccc2)nc(NCCO)c1[N+](=O)[O-] | 13.5% | – |
| CN(Cc1ccco1)c1cc(-c2ccccc2C(F)(F)F)ncn1 | -8.82% | – |
| COc1cc(NC(=O)c2ccccc2)c(OC)cc1NC(=O)Cc1ccccc1 | -10.9% | – |
| Cc1ccc(NC(=O)O[C@@H]2C(=O)c3cc(Br)ccc3O[C@H]2c2ccc3c(c2)OCO3)cc1Br | -5.42% | – |
| O=C(CN1C(=O)c2ccccc2S1(=O)=O)NC1CCCCC1 | 15.6% | – |
| O=c1c(O)c(Br)ccc2c(Br)c(O)c(O)c(O)c12 | – | 44.7 µM (active) |
| CC1C(=O)Nc2ccccc2N1C(=O)c1c(F)cccc1F (stereo not drawn) | 14.4% | – |
| O=C(O)[C@@H](S)[C@H](S)C(=O)O | – | 1.12 µM (active) |
| Cc1cccc(NC(=O)CSCC(=O)Nc2nnc(C3CC3)s2)c1 | -4.58% | – |
| CC1CCN(C(=O)C2CCN(S(=O)(=O)N3CCC4(CC3)OCCO4)CC2)CC1 | 17.9% | – |
| CCOc1ccc(Nc2nc(Cc3nnc(SCC(=O)NC4CCCC4)n3C)cs2)cc1 | – | 89.1 µM (active) |
| Cc1ccc2nc3c(cc(C(=O)NCCc4ccccc4)c(=N)n3CC3CCCO3)c(=O)n2c1 (stereo not drawn) | 21.3% | – |
| COC(=O)c1ccccc1SC1CC(=O)N(c2cccc(C)c2)C1=O (stereo not drawn) | -19.3% | – |
| COc1ccc(Cn2c(=O)cc(C)[nH]c2=S)cc1 | -4.49% | – |

| Structure (SMILES) | largest response in the series, negative = inhibition | Potency |
| --- | --- | --- |
| CCOC(=O)c1sc(NC(=O)CSc2nc(C)cc(C(F)(F)F)n2)c(C#N)c1C | – | 20 µM (active) |
| Cc1nc([N+](=O)[O-])nn1C12CC3CC(CC(Br)(C3)C1)C2 | – | 15.8 µM (active) |
| COc1cccc(OCc2nnc3n2N=C(c2ccccc2)C(CC(=O)O)S3)c1 (stereo not drawn) | 13.2% | – |
| CSc1cccc(NC(=O)CN2C(=O)COc3ccc(S(=O)(=O)N4CCOCC4)cc32)c1 | 10.2% | – |
| O=c1[nH]c(=S)[nH]c2[nH]c(=S)[nH]c12 | – | 3.16 µM (active) |
| COc1ccc(NC(=O)CC(NC(C)c2ccccc2)C(=O)O)cc1 (stereo not drawn) | -9.65% | – |
| CCOC(=O)/C(C#N)=C/c1ccc(N2CCCCC2)cc1 | -25.4% | – |
| Cc1ccc(NC(=O)c2cc(-c3ccccc3O)n[nH]2)cc1C | 13.9% | – |
| Cc1ccc(-c2ncc(Cl)cc2-c2ccc(S(C)(=O)=O)cc2)cn1 | 13.6% | – |
| N#CC1=C(N)Oc2n[nH]c(CSc3ccccc3)c2C12C(=O)Nc1ccccc12 (stereo not drawn) | 17.6% | – |
| Cc1cc(Cl)ccc1NC(=S)NCCCN1CCCC1=O | 5.94% | – |
| COc1ccc(Cl)cc1S(=O)(=O)N1CCN(CC(=O)C(C)(C)C)CC1 | 7.95% | – |
| COc1c2c(cc3occ(-c4ccc5c(c4)OCO5)c(=O)c13)OC(C)(C)C=C2 | – | 39.8 µM (active) |
| Oc1ccc(C2Nc3cccc4cccc(c34)N2)cc1 | – | 35.5 µM (active) |
| Cc1csc(NC(=O)c2ccc(-c3ccc(Cl)cc3Cl)o2)n1 | 1.33% | – |
| CCCCCCn1c(SCC(=O)c2ccccc2)nc2c1c(=O)[nH]c(=O)n2C | -15.2% | – |
| COc1ccc(C(=O)c2c(C)c(CCC#N)n3ccccc23)c(OC)c1 | 0.761% | – |
| C=CCn1c(CSc2nc3ccccc3s2)nnc1SCC(=O)NCc1ccco1 | – | 15.8 µM (active) |
| O=C1CCN(Cc2ccccc2)CCN1[C@H](CSc1ccccc1)c1ccccc1 | 2.51% | – |
| CCCN1CCN(C(=O)CCCNC(=O)c2ccc(Cl)cc2)CC1 | 8.54% | – |
| CC(Nc1nc(C(F)(F)F)nc2ccccc12)c1cccs1 (stereo not drawn) | 2.55% | – |

| Structure (SMILES) | largest response in the series, negative = inhibition | Potency |
| --- | --- | --- |
| S=C(NCc1ccc2c(c1)OCO2)NCc1ccco1 | – | 39.8 µM (active) |
| COc1ccc(C(=O)CSc2nnc(COc3ccccc3)n2Cc2ccco2)cc1 | -23.6% | – |
| COC(=O)C1=C(C)NC(=O)NC1/C=C/c1ccccc1 (stereo not drawn) | 6.06% | – |
| CCCCC(c1nnnn1CS(=O)(=O)c1ccc(C)cc1)N1CCC(C(N)=O)CC1 (stereo not drawn) | 13.9% | – |
| Cc1c(Cl)cccc1NC(=O)NCCCN1CCCC1=O | 4.97% | – |
| CCCCC[C@H]1CN(C2CCCCC2)C(=O)[C@@H]1CC(=O)NCc1ccc(OC)cc1 | -4.46% | – |
| O=[N+]([O-])c1ccc(N2CCN(c3ccc(F)cc3)CC2)cn1 | 10.5% | – |
| COc1cc(S(=O)(=O)Nc2ncn[nH]2)ccc1Cl | -14.8% | – |
| NS(=O)(=O)c1ccc(CCNS(=O)(=O)c2cccc3cccnc23)cc1 | 2.24% | – |
| Cn1c(SCC(=O)N2CCCCC2)nc2c(c1=O)SCC2 | 15.7% | – |
| CC(=O)Oc1c2c(c3c(c1CC=C(C)C)O[C@@]14C(=CC5CC1C(C)(C)OC4(C/C=C(\C)C(=O)O)C5=O)C3=O)OC(C)(CCC=C(C)C)C=C2 (stereo partly drawn) | -62.7% | – |
| Cc1ccnc(NC(=O)CCNS(=O)(=O)c2ccc(C)c(C)c2)c1 | 9.67% | – |
| CC(CC(=O)Nc1ccc(F)cc1F)S(=O)(=O)c1ccc2c(c1)NC(=O)CO2 (stereo not drawn) | 0.768% | – |
| Cc1ccc(OCc2nc3ccccc3n2C)cc1 | 16.9% | – |
| O=C(/C=C/c1ccc(Cl)cc1)NCCCn1ccnc1 | -28% | – |
| Cc1cc(C)cc(N(CC(=O)NCCSCc2ccco2)S(C)(=O)=O)c1 | 9.95% | – |
| Cc1cc(C)c(C#N)c(N2CCC(C(N)=O)CC2)n1 | 15.7% | – |
| O=c1cc(-c2ccc(O)cc2)oc2c([C@@H]3O[C@H](CO)[C@@H](O)[C@H](O)[C@H]3O)c(O)cc(O)c12 | -2.52% | – |
| COc1ccc(N2CCN(Cc3cc(=O)oc4ccc5ccccc5c34)CC2)cc1 | 4.08% | – |
| Cc1coc2c(O)cc3c(c12)OC1(N2CCCCC2)C(=O)NCCCC31 (stereo not drawn) | – | 28.2 µM (active) |
| Cc1ccc(OCCOc2cccc(/C=N/NC(N)=O)c2)cc1 | 9.7% | – |
